Data taken from PubChem BioAssay AID588405 (Sanford-Burnham Center for Chemical Genomics, 2011).
In all, about 360,000 compounds went through this assay and about 6,200 (1.7%) were called active. The sample holds actives, similar compounds and a random draw of the others, so the mix is not that of the screen.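 How the source made its calls: active means inhibition of at least 50% at 20 µM; inactive means the rest.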

Assay: Peg3 promoter-driven luciferase inhibitors, primary screen, cell-based, HeLa, luciferase luminescence (AID 588405)
Conditions: HeLa PEG-Prom luciferase reporter, overnight, at 20 µM, active compounds read high
For CC(=NNC(=S)N1CCCCCC1)c1ccccn1, the inhibition was -62.9% (inactive). With CCOc1c2ccc(C(=O)NCc3ccc4c(c3)OCO4)cc2nn1C the inhibition was -10.3% (inactive). With CCc1nc2c(OCCC3CCCCC3)cccn2c1N(C)C(=O)c1ccco1 the inhibition was 5.45% (inactive). In the case of CN1OC[C@@H]2CN(C(=O)c3cccc4ccccc34)[C@H](c3ccc(N4CCCCC4)cc3)C[C@@H]21, the inhibition is reported as 1% (inactive). In the case of CCCNC(=O)C1(C)CCN(Cc2csc(-c3ccc(Cl)cc3)n2)C1 (centres undefined), the inhibition is reported as -23.7% (inactive). For O=C1CCN(Cc2ccccc2)CCN1[C@H](CSc1ccccc1)c1ccccc1, the inhibition was -23.1% (inactive). In the case of C/C(CC(=O)Nc1cccc(C(F)(F)F)c1)=N\NC(=O)C(=O)NCC(C)C, the inhibition is reported as -1.6% (inactive). With Cc1nc(C(F)(F)F)ccc1C(=O)N1CCC1(C)C(=O)NS(=O)(=O)c1ccc(F)cc1F (centres undefined) the inhibition was -1.89% (inactive). With O=C(CN1C(=O)c2ccccc2S1(=O)=O)N1CCc2ccccc21 the inhibition was 94.5% (active). With O=C(Nc1cccc(O)c1)c1ccc(C(=O)c2ccccc2)o1 the inhibition was -268% (inactive). In the case of CC(C)NC(=O)C1(C)CCCCCN1C(=O)c1ccc(-c2ccccc2)cc1 (centres undefined), the inhibition is reported as -0.82% (inactive). For C/C(=N\NC(=O)c1ccccc1F)c1ccccn1, the inhibition was -1.8% (inactive). In the case of C=C1C2C[C@H](O)C(C)(C)[C@@]2(O)[C@H](O)C[C@]23C[C@@](C)(O)[C@H](CC[C@H]12)[C@H]3O (some centres undefined), the inhibition is reported as 98.4% (active). With COc1cccc(-c2cc(NC(C)=O)c3ncc(-c4cccc(C(C)=O)c4)n3c2)c1 the inhibition was -9.41% (inactive). In the case of O=C(NC(Nc1nc2ccc([N+](=O)[O-])cc2s1)(C(F)(F)F)C(F)(F)F)c1ccccc1, the inhibition is reported as 68.7% (active). In the case of CCOc1cc2[nH]c(=S)n(Cc3ccc(C(=O)NCCOC)cc3)c(=O)c2cc1OCC, the inhibition is reported as 9.27% (inactive). In the case of CCCCNc1c(-c2cccc(Sc3ccc(OC)cc3)c2)nc2ccccn12, the inhibition is reported as 92.9% (active). In the case of CC(Nc1ccc([N+](=O)[O-])cc1[N+](=O)[O-])c1ccccc1 (centres undefined), the inhibition is reported as 31.3% (inactive). For Cc1nc(N=C(N)N)nc2c(C)cccc12, the inhibition was 20.3% (inactive). In the case of CCOC(=O)C1=CC[C@@H](c2ccccc2)N(S(=O)(=O)c2ccc(C)cc2)[C@H]1c1cccc(OC)c1, the inhibition is reported as 14.6% (inactive). With COc1ccc(CC(N)c2csc(NC(=O)NC(c3ccccc3)c3ccccc3)n2)cc1 (centres undefined) the inhibition was 96.6% (active). In the case of COc1cccc(-c2cccc(NC(=O)C3CCN(C4CCC4)CC3)c2)c1, the inhibition is reported as 9.5% (inactive). In the case of O=C(Nc1cccc(Cc2ccccc2)c1)Nc1ccc2nc([C@@H]3O[C@H](CO)[C@@H](O)[C@H](O)[C@H]3O)[nH]c2c1, the inhibition is reported as -16.1% (inactive). For CCCCn1nnnc1C(c1cccc(OC)c1OC)N1CCN(C/C=C/c2ccccc2)CC1 (centres undefined), the inhibition was -3.54% (inactive). In the case of COc1ccc(NC(=O)c2cc(-c3cc(OC)c(OC)c(OC)c3)nc3ccccc23)c(OC)c1, the inhibition is reported as 50.8% (active). In the case of Cc1cccnc1C(NC(=O)C1CCN(Cc2ccc(Cl)c(Cl)c2)CC1)c1ccc(Cl)cc1 (centres undefined), the inhibition is reported as 2.43% (inactive). With CCN(CC)S(=O)(=O)c1ccc(NC(=O)c2cccnc2Cl)c(NC(=O)c2cccnc2Cl)c1 the inhibition was 104% (active). In the case of COc1ccc(OC)c(C(O)c2ncc(-c3cccc(C(F)(F)F)c3)[nH]2)c1 (centres undefined), the inhibition is reported as 1.51% (inactive). With O=C(CC[C@H]1O[C@@H](n2ccc(=O)[nH]c2=O)[C@H](O)[C@@H]1O)N[C@H](Cc1ccccc1)C(=O)NCc1ccco1 the inhibition was 8.94% (inactive). For COc1ccc(-c2cc(NC=O)c3ncc(-c4ccccc4)n3c2)cc1OC, the inhibition was 49.4% (inactive). In the case of COc1ccc2sc(-c3ccc(S(C)(=O)=O)cc3)c(C#Cc3cncn3C)c2c1, the inhibition is reported as 54.5% (active). With CCOC(=O)C1(C)CCCN(C(=O)c2ccc(F)c(Cl)c2)C1 (centres undefined) the inhibition was 8.51% (inactive). With OCCN1CCN(c2ncnc3c2ncn3[C@H]2CN(Cc3ccco3)C[C@@H](CO)O2)CC1 the inhibition was -0.36% (inactive). With COc1ccc(-c2coc3c(C(=O)NC(C)C)cccc23)c(C)c1 the inhibition was 10.8% (inactive). In the case of COc1ccccc1C(=O)NN1C(=O)C2C3C=CC(O3)C2C1=O (centres undefined), the inhibition is reported as 17.5% (inactive). In the case of COc1ccc(NC(=O)C2(C)Cc3c(-c4cccc(NC(C)=O)c4)ccnc3O2)cc1 (centres undefined), the inhibition is reported as -10.2% (inactive). In the case of CC1(Cc2cccc(C#N)c2)C(=O)Nc2ccc(-c3cccc(C(F)(F)F)c3)cc21 (centres undefined), the inhibition is reported as 37% (inactive). With N#CCCN(C(=O)COC(=O)C1CCN(c2ccc(C(F)(F)F)cn2)CC1)c1ccc(F)cc1 the inhibition was -15.9% (inactive). In the case of CSc1ccc(CNC(=O)C2(C)CCCN2C)cc1 (centres undefined), the inhibition is reported as 7.21% (inactive). For CCN(CC)CCC(c1cc(OC)c(OC)c(OC)c1)c1c(OC)cc(OC)c2c(-c3ccccc3)cc(=O)oc12 (centres undefined), the inhibition was 27.4% (inactive). In the case of CC1=C(C(=O)N(C(C)C)C(C)C)CC(CC(=O)NCC2CCCCC2)C(=O)N1Cc1ccccc1 (centres undefined), the inhibition is reported as 11.2% (inactive). In the case of CC(=O)c1cc(CN2CCC(C(=O)Nc3cccc(-c4cscn4)c3)CC2)cs1, the inhibition is reported as 2.3% (inactive). In the case of Cc1oc2cc(Br)c(O)c(Br)c2c1C(=O)c1ccccc1, the inhibition is reported as -69.5% (inactive). In the case of CCCC(=O)NC(C)C(c1cccs1)N1CCN(c2ccccc2)CC1 (centres undefined), the inhibition is reported as 7.84% (inactive). For COc1ccc(NC(=O)/C(N=Nc2cccc(S(=O)(=O)Nc3ccc(SC(F)F)cc3)c2)=C(\C)O)cc1, the inhibition was 50.3% (active). With CCc1nc2ccc(C(=O)NCCNC(C)=O)cn2c1N(CC)Cc1cccc(Br)c1 the inhibition was 5.16% (inactive). In the case of CCOC(=O)C1=CCC(c2ccc(F)cc2)N(S(=O)(=O)c2ccc(C)cc2)C1 (centres undefined), the inhibition is reported as 18.4% (inactive). With COc1ccc2c(c1)c(=Cc1ccc(N(C)C)cc1)c1cc(-c3ccccc3)[n+](C)n12 the inhibition was 104% (active). With COC(=O)c1cc(NC2c3ccccc3C(=O)N2c2ccc(Cl)cn2)cc(C(=O)OC)c1 (centres undefined) the inhibition was -65.5% (inactive). In the case of Cc1ccc(C)c(C(O)c2ncc(-c3cccc4ccccc34)[nH]2)c1 (centres undefined), the inhibition is reported as 17.3% (inactive). For CCN(C(=O)CN1C(=O)/C(=C/c2ccc(F)cc2)SC1=S)C1CCS(=O)(=O)C1 (centres undefined), the inhibition was -2.93% (inactive). With COC(C[C@@H]1O[C@@H]1C(=O)[C@@H](C)OCc1ccccc1)OC the inhibition was 7.4% (inactive). With Fc1ccccc1COc1ccccc1CNCc1ccncc1 the inhibition was 18.9% (inactive). In the case of CCc1nc2c(OCc3ccccc3)cccn2c1N(C)C(=O)c1ccco1, the inhibition is reported as 11.6% (inactive). With O=C(Nc1cccc([N+](=O)[O-])c1)N1CCc2ccccc2C1 the inhibition was -236% (inactive). For CC1(C)C2CCC1(C)C(OC(=O)c1ccc(O)cc1)C2 (centres undefined), the inhibition was -14.1% (inactive). For C=CCn1c(C)cc(C2=NNC(=NCC)SC2)c1C, the inhibition was 106% (active). In the case of O=C1NC(O)CCN1C1CC(O)C(CO)O1 (centres undefined), the inhibition is reported as 15.2% (inactive). For NC(=O)CC[C@@H]1NC(=O)[C@H](CO)NC(=O)c2cc([N+](=O)[O-])cc(I)c2NCC[C@@H](C(N)=O)NC1=O, the inhibition was 4.02% (inactive). For CC(C)C[C@H]1CN([C@@H](Cc2ccccc2)CN2CCC[C@@H]2CN2C(=O)C(=O)NC[C@@H]2Cc2ccc(O)cc2)C(=O)C(=O)N1CCc1ccccc1, the inhibition was -8.17% (inactive). With COc1cccc(-c2sc3ccc(OC)cc3c2-c2ccc(OCCN3CCCCC3)cc2)c1 the inhibition was 87.9% (active). In the case of C=C1C(=O)[C@]23C[C@H]1CCC2[C@@]1(C)C(C[C@@H]3O)[C@](C)(C(=O)O)CC[C@@H]1O (some centres undefined), the inhibition is reported as 3.91% (inactive). With CC(=O)Nc1cccc(-c2cc(NC(C)=O)c3ncc(-c4ccccc4)n3c2)c1 the inhibition was 20.6% (inactive). In the case of COc1ccc(-c2cc(NC=O)c3ncc(-c4cc(OC)c(OC)c(OC)c4)n3c2)c(OC)c1, the inhibition is reported as 1.14% (inactive). In the case of CC1(C(=O)NS(=O)(=O)c2cccc(OC(F)F)c2)CCN1C(=O)COc1ccc(Cl)cc1 (centres undefined), the inhibition is reported as -1.93% (inactive). In the case of O=C(CN1C(=O)NC2(CCOc3ccccc32)C1=O)NCc1ccc(F)cc1 (centres undefined), the inhibition is reported as 20.2% (inactive). For Cc1ccc(S(=O)(=O)N2CC[C@H]3[C@@H](C2)C(=O)C[C@@H](c2ccccc2)N3S(=O)(=O)c2ccc(C)cc2)cc1, the inhibition was -19.4% (inactive). In the case of CN(O)C(=S)c1ccccc1, the inhibition is reported as 92.1% (active). For CCCOc1ccc(C(=O)C(CCC(CNCC)C(=O)c2ccc(OCCC)cc2)CNCC)cc1 (centres undefined), the inhibition was 116% (active). With COc1ccc(OC)c(NC(=O)c2sc3nc(C)cc(C)c3c2N)c1 the inhibition was -12.4% (inactive). With O=C(O)C1=CCCN(CCON=C(c2ccccc2)c2ccccc2)C1 the inhibition was -3.93% (inactive). With Cc1nn(CC(=O)NCCc2ccccc2)c(=O)c2cc3occc3n12 the inhibition was -8.09% (inactive). In the case of Nc1nc(NC(=O)/C=C/c2ccccc2)nn1-c1ccccc1, the inhibition is reported as -6.78% (inactive). In the case of Cc1cc(N/C=C\C(=O)c2ccc(Cl)c(Cl)c2)no1, the inhibition is reported as -233% (inactive). In the case of CC1(C(=O)Nc2cccc(Oc3ccccc3)c2)CCN1Cc1ccccc1Cl (centres undefined), the inhibition is reported as 18.7% (inactive). In the case of CC1(C(=O)NCC2CCOCC2)Cc2c(-c3cccc(C(N)=O)c3)ccnc2O1 (centres undefined), the inhibition is reported as 8.22% (inactive). With CSc1ccc(-c2c(C#N)c(N)nc3c2c(C)nn3-c2ccccc2)cc1 the inhibition was 76.2% (active). For CC(C)CN(C(=O)COC(=O)c1ccc(Cl)c(N)c1)c1c(N)n(Cc2ccccc2)c(=O)[nH]c1=O, the inhibition was -4.65% (inactive). For O=C(NCc1ccc2c(c1)OCO2)c1cc([N+](=O)[O-])ccc1N1CCOCC1, the inhibition was 17.4% (inactive). With Cc1ccsc1C(=O)OCC(=O)c1cc(C)n(CC2CCCO2)c1C (centres undefined) the inhibition was 55.9% (active). In the case of O=C(O)c1cc([N+](=O)[O-])c(Nc2cccc3ccccc23)c([N+](=O)[O-])c1, the inhibition is reported as 5.86% (inactive). For COc1ccc(-c2cc(C(=O)NCCCN3CCCC3=O)c3ccccc3n2)cc1OC, the inhibition was -2.28% (inactive). With OC[C@@H]1CN(Cc2ccc(Cl)cc2)C[C@H](n2cnc3c(NCc4ccncc4)ncnc32)O1 the inhibition was 8.27% (inactive). For CC1(c2ccccc2)NC(=O)N(CC(=O)Nc2cc(Cl)ccc2N2CCOCC2)C1=O (centres undefined), the inhibition was 2.35% (inactive).
